Rows were chosen to be rich in hits. Some 15% of all compounds tested hit in one or more screens of this group.
Sm TGR block: blocks Schistosoma mansoni thioredoxin glutathione reductase. Q962Y6. purified TGR, DTNB reduction, TNB absorbance 405 nm. Potency, µM (titrated, usually from 114 µM), actives largely listed as inhibitors. 360,000 compounds, 3% hits; note: nearly all actives have a fitted effect of over 60% in size
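First, TGR (20 nM dispensed) and NADPH were mixed with compound. Second, a 15 min room-temperature incubation followed. Third, further NADPH and then DTNB were added to start the reaction. Finally, TNB absorbance was monitored kinetically.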
Pf growth 48h: P. falciparum growth inhibition at 48 hours (one generation) | P. falciparum luciferase growth in erythrocytes, 48 h | 310,000 compounds, 5.9% hits | Potency, µM (titrated, usually from 28.7 µM), most hits filed as inhibitors
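Luciferase-expressing parasites in RBCs, 2% Hct / 0.1% parasitemia final; RPMI 1640 + 0.5% Albumax; 37 C, 5% CO2, one generation; luminescence read-out, lower signal = inhibition.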
Pf growth 96h: P. falciparum growth inhibition at 96 hour, primary screen for plastid delayed-death inhibitors; P. falciparum luciferase reporter growth, 96 h; 320,000 compounds, 6.9% hits; AID 504834; Potency, µM (series often up to 28.7 µM), usual class: inhibitors
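Cell-based qHTS: luciferase-tagged P. falciparum in erythrocytes (2% hematocrit, 0.05% parasitemia final) incubated with compounds for 96 hours, 37 C, 5% CO2; luciferase detection reagent then added and luminescence measured.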
HCMV inh: blocks human cytomegalovirus replication; HFF cells, HCMV-luciferase reporter, 72 h; active compounds read low; activity change, negative = inhibition, % at 57.5 µM; 410,000 compounds, 4.5% hits; AID 1259415; in the data active = activity change below about -60%; inconclusive = no clear call, values can overlap the other calls; inactive = above about -39%
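Two compound doses tested in HFFs infected with HCMV-luciferase, MOI 1 PFU/cell, 72 h at 37C. Lysate luminescence read with OneGlo; data normalized against buffer-only and 10uM Salinomycin inhibitor controls.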
HCV inhibitor: inhibitors of hepatitis C virus infection; Huh7.5.1 HCVcc-Cre infection, luciferase reporter, 44 h; Potency, µM (titrated, usually from 41.8 µM), most hits filed as inhibitors; 340,000 compounds, 3.4% hits
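Whole-lifecycle infectious HCVcc-Cre system; cells 1,000/well, compound then virus (~0.5 moi) added 4 h after plating, 44 h culture. Luciferase read 15 sec following 15 min substrate incubation, room temp.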
SARS PLP yeast: blocks SARS-CoV papain-like protease in a yeast assay. S. cerevisiae expressing SARS-CoV PLpro, growth rescue. 330,000 compounds, 0.19% hits. Potency, µM (titrated, usually from 32.9 µM), actives largely listed as activators; calls by dose curve; note: nearly all actives have a fitted effect of over 55% in size
Numbers stand for hits. Unless noted, calls come from the whole dose curve; as a rule, active = well fitted curve in the direction sought with a large enough effect; inconclusive = small, poorly fitted or top-dose-only effect, or another doubt; inactive = no such curve, though single readings can be large; an effect the other way counts as inactive or inconclusive.

Cc1ccc(C(=O)N/C(=C/c2ccco2)C(=O)NCc2ccco2)cc1 was read as Sm TGR block 39.8µM, Pf growth 48h inactive, Pf growth 96h inactive, HCMV inh inactive, HCV inhibitor inactive and SARS PLP yeast inactive.
Screening CCC1CCCCN1C(=O)CSc1nnc(-c2ccc(OC)c(OC)c2)o1 (configuration not stated) returned Sm TGR block inactive and HCMV inh inactive.
Screening CCC(CC)C(=O)N1N=C(c2ccc(NS(C)(=O)=O)cc2)CC1c1ccc(C)cc1 (configuration not stated) returned Sm TGR block inactive, Pf growth 48h inconclusive, Pf growth 96h 5.2µM, HCMV inh inconclusive, HCV inhibitor inconclusive and SARS PLP yeast inactive.
For O=C(COC(=O)c1ccc2ccccc2n1)Nc1cccc(S(=O)(=O)NC2=NCCCCC2)c1 the results were Sm TGR block inactive, Pf growth 48h inactive, Pf growth 96h inactive, HCMV inh inactive, HCV inhibitor inactive and SARS PLP yeast inactive.
Screening COc1cccc(S(=O)(=O)N2CCN(Cc3ccc4c(c3)OCO4)CC2)c1 returned Sm TGR block inactive, Pf growth 48h inactive, Pf growth 96h inconclusive, HCMV inh inactive and SARS PLP yeast inactive.
Screening C=CCSc1nc(N)c2c3c(sc2n1)CN(C)CC3 returned Sm TGR block inactive, Pf growth 48h inconclusive, Pf growth 96h 2.1µM, HCMV inh inactive, HCV inhibitor inconclusive and SARS PLP yeast inactive.
Screening OCCC1CN(CC2CC2)CCN1Cc1ccc(F)c(F)c1 (configuration not stated) returned Sm TGR block inactive, Pf growth 48h inactive, Pf growth 96h 13µM, HCMV inh inactive, HCV inhibitor inactive and SARS PLP yeast inconclusive.
O=C(OCCNc1nc(-c2ccccc2)nc2ccccc12)c1ccncc1 was read as Pf growth 48h inconclusive, Pf growth 96h inactive, HCMV inh inconclusive, HCV inhibitor 15.8µM and SARS PLP yeast inactive.
`COc1cc(OC)c(NC(=O)Nc2cccc(OCc3cc(=O)n4ccccc4n3)c2)cc1Cl` gave Sm TGR block inactive and HCMV inh inactive.
CC1OC2CC(=O)OC2C2=C1C(=O)c1c(O)cccc1C2=O (configuration not stated) was read as HCMV inh -106.
COCc1cc(C)nc(SCC(=O)Nc2ccc3c(c2)OCO3)c1C#N was read as Sm TGR block inactive, Pf growth 48h inactive, Pf growth 96h inactive, HCMV inh inactive, HCV inhibitor 11.2µM and SARS PLP yeast inactive.
Screening CCOC(=O)c1cc2c(=O)n3cccc(C)c3nc2n(C)c1=N returned Sm TGR block inactive, Pf growth 48h inactive, Pf growth 96h inactive and SARS PLP yeast inactive.
For CCN(CC(=O)Nc1c(F)cccc1F)C(=O)CCCN1C(=O)c2cccc3cccc(c23)C1=O the results were HCMV inh inactive.
Screening NNC(=O)c1ccc(COc2cccc3ccccc23)cc1 returned Sm TGR block inactive, Pf growth 48h inconclusive, Pf growth 96h inconclusive, HCMV inh inactive, HCV inhibitor inactive and SARS PLP yeast inactive.
`O=C(NCCCN1CCN(c2ccc(F)cc2)CC1)C1CCCN(c2ncnc3c2nc2n3CCCCC2)C1` (configuration not stated) gave Sm TGR block inactive, Pf growth 48h inconclusive, Pf growth 96h inconclusive, HCMV inh inconclusive, HCV inhibitor inconclusive and SARS PLP yeast inactive.
COC(=O)c1cc(Cl)cc2c(C)c(C3(O)CCCCC3)[nH]c12 was read as Sm TGR block inactive, Pf growth 48h inactive, Pf growth 96h inactive, HCMV inh inactive, HCV inhibitor 8.9µM and SARS PLP yeast inactive.
Screening Cc1nn(C)c(C)c1CN(C)C(=O)c1cc2nc(-c3ccco3)cc(C(F)(F)F)n2n1 returned Sm TGR block 12.6µM, Pf growth 48h inconclusive, Pf growth 96h inconclusive, HCMV inh inactive, HCV inhibitor inconclusive and SARS PLP yeast inactive.
`Cc1ccc(C(=O)NNc2c3ccccc3nc3ccccc23)cc1` gave Sm TGR block inactive, Pf growth 48h 13µM, Pf growth 96h inactive, HCMV inh inactive, HCV inhibitor 11µM and SARS PLP yeast inactive.

Compound activity from PubChem BioAssay.
